Source: PubChem BioAssay (NCATS)
Records with an inconclusive call do not appear. Calls of active or inactive are those of the source. Unless noted, the call rests on the fitted dose curve.

Assays:
[1] = molecular target: Alpha-galactosidase (Coffea arabica) (UniProt Q42656); assay: Counterscreen for Glucocerebrosidase Inhibitors: qHTS Assay for Coffee Bean alpha-Galactosidase at pH 4.5 (AID 957; active means well fitted curve in the direction sought with a large enough effect; an effect the other way counts as inactive or inconclusive;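 further: series mostly up to about 77 µM; plate controls were enzyme alone for no effect and no enzyme for full effect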)
Alpha-galactosidase (Coffea arabica), sequence (Q42656 whole entry, looked up): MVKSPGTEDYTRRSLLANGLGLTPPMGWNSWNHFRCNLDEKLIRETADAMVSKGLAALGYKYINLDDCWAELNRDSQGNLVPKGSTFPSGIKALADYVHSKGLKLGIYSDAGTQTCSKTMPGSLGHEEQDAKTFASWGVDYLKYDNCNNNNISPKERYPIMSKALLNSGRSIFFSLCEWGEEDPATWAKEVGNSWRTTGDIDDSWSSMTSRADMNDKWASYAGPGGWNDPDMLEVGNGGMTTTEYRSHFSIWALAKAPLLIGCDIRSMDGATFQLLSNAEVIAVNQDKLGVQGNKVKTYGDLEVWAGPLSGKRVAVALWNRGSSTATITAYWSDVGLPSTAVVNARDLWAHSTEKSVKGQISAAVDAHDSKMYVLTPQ
Method in brief: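 Fluorogenic read-out: 4-methylumbelliferone at Ex 365/Em 440 nm after NaOH/glycine stop (pH 10). Enzyme 2 nM, 4-MU-alpha-galactoside 80 uM, citrate buffer pH 4.5, 20 min RT; normalized to no-enzyme and enzyme controls.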

[2] = molecular target: Alpha-galactosidase (Coffea arabica) (UniProt Q42656); assay: Counterscreen for Glucocerebrosidase Inhibitors: qHTS Assay for Coffee Bean alpha-Galactosidase at pH 5.9 (AID 998; active means well fitted curve in the direction sought with a large enough effect; an effect the other way counts as inactive or inconclusive;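 further: plate controls were uninhibited enzyme for no effect and no-enzyme basal signal for full effect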)
Method in brief: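 Fluorogenic 4-MU substrate hydrolysis, 80 uM substrate and 2 nM coffee bean alpha-galactosidase, pH 5.9 citrate buffer, 20 min at room temperature, then NaOH/glycine stop. Titration 0.7 nM–77 uM, normalized to no-enzyme and enzyme controls, AC50 via Hill equation.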

[3] = Validation screen for inhibitors of Lassa infection (AID 463096); further: on the % scale 0 is the no-effect control and ±100 the full control effect
[4] = molecular target: Chromobox protein homolog 1 (Homo sapiens) (UniProt P83916); assay: qHTS Validation Assay for Inhibitors of HP1-beta Chromodomain Interactions with Methylated Histone Tails (AID 488953; active means well fitted curve in the direction sought with a large enough effect; an effect the other way counts as inactive or inconclusive; further: nearly all actives have a fitted effect of over 50% in size; further: potency means the concentration at half of the fitted maximal effect)
Chromobox protein homolog 1 (Homo sapiens), sequence (P83916 whole entry, looked up): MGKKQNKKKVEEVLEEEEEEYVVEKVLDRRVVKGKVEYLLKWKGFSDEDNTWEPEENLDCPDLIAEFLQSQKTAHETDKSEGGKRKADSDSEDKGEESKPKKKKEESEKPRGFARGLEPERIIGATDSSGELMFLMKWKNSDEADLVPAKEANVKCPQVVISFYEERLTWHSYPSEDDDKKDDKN
Method in brief: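 AlphaScreen proximity readout: streptavidin donor and Ni-chelate acceptor beads, 10 ug/mL final, 30 min dark, RT. Complex of 50 nM HP1-beta and 50 nM b-H3(1-18)K9me3 formed 30 min, then compound-treated 30 min; PBS pH 7.4/0.01% Tween-20.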

[5] = Inducers of the Endoplasmic Reticulum Stress Response (ERSR) in human glioma: Validation (AID 504836; active means well fitted curve in the direction sought with a large enough effect; an effect the other way counts as inactive or inconclusive; further: 0% is about no effect)
Method in brief: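 ERSR induction read as luciferase luminescence (Bright-Glo, 10 min at room temperature) in stably transfected human U87-MG glioma cells exposed to compounds for 16 h, using GRP78 as sensor.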

[6] = molecular target: Bile acid receptor (Homo sapiens) (UniProt Q96RI1); assay: qHTS assay for small molecule agonists of farnesoid X receptor signaling (AID 588527); details: HEK293T FXR-UAS-bla, beta-lactamase ratio, 16 h; activation: hits give high values;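 further: series mostly up to about 77 µM; 0% = vehicle basal and 100% = reference agonist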
Bile acid receptor (Homo sapiens), sequence (Q96RI1 whole entry, looked up): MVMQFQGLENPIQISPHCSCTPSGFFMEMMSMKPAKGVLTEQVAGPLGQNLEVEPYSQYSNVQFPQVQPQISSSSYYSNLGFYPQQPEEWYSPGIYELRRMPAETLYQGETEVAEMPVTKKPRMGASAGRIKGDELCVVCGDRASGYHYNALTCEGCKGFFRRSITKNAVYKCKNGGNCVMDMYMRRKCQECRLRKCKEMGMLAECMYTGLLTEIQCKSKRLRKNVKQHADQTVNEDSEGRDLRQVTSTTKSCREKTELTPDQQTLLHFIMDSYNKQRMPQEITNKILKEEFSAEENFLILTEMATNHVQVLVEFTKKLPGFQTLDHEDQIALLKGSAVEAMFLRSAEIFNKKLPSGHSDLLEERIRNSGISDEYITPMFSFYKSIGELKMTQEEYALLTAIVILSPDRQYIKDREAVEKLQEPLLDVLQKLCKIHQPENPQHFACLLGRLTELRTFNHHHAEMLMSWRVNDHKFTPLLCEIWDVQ
Method in brief: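 FXR-UAS-bla HEK293T, 10% dialyzed FBS; cpds up to 92 uM titration, 16 h 37 C; CCF4 dye 2 h RT; fluorescence. Normalized to chenodeoxycholic acid 100 uM (100%) and DMSO (0%); Hill fit gives EC50, efficacy.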

[7] = molecular target: Peroxisome proliferator-activated receptor delta (Homo sapiens) (UniProt Q03181); assay: qHTS assay for small molecule agonists of peroxisome proliferator-activated receptor delta signaling (AID 588534);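 further: 0% = DMSO basal wells and 100% = positive control agonist at 10 µM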
Peroxisome proliferator-activated receptor delta (Homo sapiens), sequence (Q03181 whole entry, looked up): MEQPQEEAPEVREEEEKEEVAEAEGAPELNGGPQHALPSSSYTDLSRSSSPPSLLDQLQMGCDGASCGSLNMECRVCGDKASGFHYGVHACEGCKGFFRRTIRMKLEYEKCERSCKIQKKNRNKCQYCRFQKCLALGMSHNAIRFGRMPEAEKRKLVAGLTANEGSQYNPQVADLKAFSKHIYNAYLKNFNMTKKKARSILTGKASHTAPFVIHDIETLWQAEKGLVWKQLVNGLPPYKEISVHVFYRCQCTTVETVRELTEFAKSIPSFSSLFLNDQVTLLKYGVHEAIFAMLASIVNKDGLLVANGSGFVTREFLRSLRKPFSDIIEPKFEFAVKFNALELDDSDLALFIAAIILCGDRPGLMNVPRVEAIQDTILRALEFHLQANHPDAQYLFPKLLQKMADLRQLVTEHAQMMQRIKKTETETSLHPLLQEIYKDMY
Method in brief: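 Titration series tested in agonist mode on beta-lactamase reporter cells; 18 hrs at 37 C after a 5 hr pre-incubation. Readout: CCF4 fluorescence, 2 hrs RT. Hill equation gives EC50 and maximal response.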

[8] = molecular target: Arylsulfatase A (Homo sapiens) (UniProt P15289); assay: qHTS screen for enhancers of Arylsulfatase A (ASA1): LOPAC Validation Assay (AID 720538; active means well fitted curve in the direction sought with a large enough effect; an effect the other way counts as inactive or inconclusive)
Arylsulfatase A (Homo sapiens), sequence (P15289 whole entry, looked up): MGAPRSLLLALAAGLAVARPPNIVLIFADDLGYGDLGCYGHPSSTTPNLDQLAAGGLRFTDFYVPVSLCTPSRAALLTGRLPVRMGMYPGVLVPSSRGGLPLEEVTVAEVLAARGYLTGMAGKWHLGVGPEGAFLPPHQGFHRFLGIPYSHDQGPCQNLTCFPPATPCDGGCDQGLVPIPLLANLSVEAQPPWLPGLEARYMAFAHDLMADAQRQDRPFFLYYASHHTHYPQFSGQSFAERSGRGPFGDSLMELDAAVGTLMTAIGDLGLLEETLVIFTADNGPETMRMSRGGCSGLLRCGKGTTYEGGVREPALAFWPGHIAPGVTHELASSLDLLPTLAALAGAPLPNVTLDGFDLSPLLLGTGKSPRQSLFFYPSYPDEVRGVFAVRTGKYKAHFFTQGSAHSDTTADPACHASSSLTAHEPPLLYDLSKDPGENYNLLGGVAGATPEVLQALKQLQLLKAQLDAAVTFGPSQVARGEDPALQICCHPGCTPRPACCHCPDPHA
Method in brief: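 Read-out: fluorescence at Ex=525/Em=598 nm after 1N NaOH final stop. Patient fibroblasts carrying ASA-I179S had 48h compound exposure, then 14h room-temperature pNCS hydrolysis (0.5mM final) in lysis buffer. Signal increase = enhanced activity.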

[9] = qHTS for Inhibitors of the Functional Ribonucleoprotein Complex (vRNP) of Lassa (LASV) Arenavirus: LASV Primary Screen - GLuc reporter signal (AID 1347082; calls by dose curve; tested in HEK293 reporter line; further: series mostly up to about 57 µM; on the % scale 0 is the no-effect control and ±100 the full control effect; nearly all actives have a fitted effect of over 60% in size)
[10] = qHTS for Inhibitors of the Functional Ribonucleoprotein Complex (vRNP) of Lassa (LASV) Arenavirus: Viability assay - alamar blue signal for LASV Primary Screen (AID 1347083; calls by dose curve; tested in HEK293 reporter line; further: series mostly up to about 57 µM; on the % scale 0 is the no-effect control and ±100 the full control effect; nearly all actives have a fitted effect of over 80% in size)
[11] = qHTS for Inhibitors of the Functional Ribonucleoprotein Complex (vRNP) of Lymphocytic Choriomeningitis Arenaviruses (LCMV): Viability assay - alamar blue signal for LCMV Primary Screen (AID 1347085; calls by dose curve; tested in HEK293 reporter line; further: series mostly up to about 57 µM; on the % scale 0 is the no-effect control and ±100 the full control effect; nearly all actives have a fitted effect of over 80% in size)
[12] = molecular target: Nucleoprotein (Lymphocytic choriomeningitis virus (strain Armstrong)) (UniProt P09992); assay: qHTS for Inhibitors of the Functional Ribonucleoprotein Complex (vRNP) of Lymphocytic Choriomeningitis Arenaviruses (LCMV): LCMV Primary Screen - GLuc reporter signal (AID 1347086); further: series mostly up to about 57 µM; on the % scale 0 is the no-effect control and ±100 the full control effect; nearly all actives have a fitted effect of over 70% in size
Nucleoprotein (Lymphocytic choriomeningitis virus (strain Armstrong)), sequence (P09992 whole entry, looked up): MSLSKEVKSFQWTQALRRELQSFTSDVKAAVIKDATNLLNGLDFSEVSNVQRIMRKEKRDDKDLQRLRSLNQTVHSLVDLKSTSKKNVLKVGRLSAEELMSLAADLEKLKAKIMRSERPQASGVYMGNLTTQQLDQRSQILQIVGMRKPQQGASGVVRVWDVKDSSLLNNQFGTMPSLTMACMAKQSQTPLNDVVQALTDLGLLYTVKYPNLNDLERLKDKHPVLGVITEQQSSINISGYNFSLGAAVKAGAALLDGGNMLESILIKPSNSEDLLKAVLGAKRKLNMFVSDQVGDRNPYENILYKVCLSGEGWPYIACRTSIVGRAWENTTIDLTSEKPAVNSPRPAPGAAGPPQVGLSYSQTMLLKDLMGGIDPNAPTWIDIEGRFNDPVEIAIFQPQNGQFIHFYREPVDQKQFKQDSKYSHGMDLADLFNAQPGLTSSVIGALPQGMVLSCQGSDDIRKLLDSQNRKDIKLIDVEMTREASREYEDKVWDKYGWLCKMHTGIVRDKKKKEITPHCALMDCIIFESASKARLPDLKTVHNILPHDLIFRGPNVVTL

[13] = molecular target: M-phase phosphoprotein 8 (Homo sapiens) (UniProt Q99549); assay: qHTS Validation Assay for Inhibitors for MPP8 Chromodomain Interactions with Methylated Histone Tails (AID 488949; active means well fitted curve in the direction sought with a large enough effect; an effect the other way counts as inactive or inconclusive;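 further: AlphaScreen signal from MPP8 chromodomain bound to biotinylated H3K9me3 peptide; top concentration of the series differs between compounds; on the % scale 0 is the no-effect control and ±100 the full control effect; nearly all actives have a fitted effect of over 55% in size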)
M-phase phosphoprotein 8 (Homo sapiens), sequence (Q99549 whole entry, looked up): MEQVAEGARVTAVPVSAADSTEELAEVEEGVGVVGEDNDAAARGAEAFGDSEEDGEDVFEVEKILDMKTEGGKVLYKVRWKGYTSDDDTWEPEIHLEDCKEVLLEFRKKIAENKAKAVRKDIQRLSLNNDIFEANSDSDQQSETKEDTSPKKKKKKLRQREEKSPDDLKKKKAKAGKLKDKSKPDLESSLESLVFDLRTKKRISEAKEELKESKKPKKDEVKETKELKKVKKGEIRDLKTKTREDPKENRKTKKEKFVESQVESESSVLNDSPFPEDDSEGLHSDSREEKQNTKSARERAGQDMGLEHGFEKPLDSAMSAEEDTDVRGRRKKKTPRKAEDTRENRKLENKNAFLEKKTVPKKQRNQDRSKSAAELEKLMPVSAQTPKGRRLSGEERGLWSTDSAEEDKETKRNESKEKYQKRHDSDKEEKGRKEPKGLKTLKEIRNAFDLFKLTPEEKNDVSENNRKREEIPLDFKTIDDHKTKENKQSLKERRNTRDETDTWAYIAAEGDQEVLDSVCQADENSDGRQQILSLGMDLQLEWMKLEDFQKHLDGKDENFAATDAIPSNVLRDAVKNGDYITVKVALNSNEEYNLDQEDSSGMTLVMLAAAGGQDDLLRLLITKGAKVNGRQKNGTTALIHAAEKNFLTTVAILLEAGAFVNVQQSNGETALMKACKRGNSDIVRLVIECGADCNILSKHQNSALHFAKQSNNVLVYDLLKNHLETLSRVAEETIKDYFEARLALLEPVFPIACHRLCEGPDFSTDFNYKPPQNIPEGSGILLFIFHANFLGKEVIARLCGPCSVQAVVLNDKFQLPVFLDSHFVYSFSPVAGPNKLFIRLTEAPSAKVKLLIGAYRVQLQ
Method in brief: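 AlphaScreen read-out: streptavidin donor and nickel chelate acceptor beads (final 10 ug/mL), 30 min in the dark at RT. Complex of 50 nM MPP8 and 50 nM b-H3(1-18)K9me3 peptide had been exposed to compounds for 30 min beforehand.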

[14] = qHTS for Activators of Parkin Expression: LOPAC Validation Assay (FLuc Reporter) (AID 720573; active means well fitted curve in the direction sought with a large enough effect; an effect the other way counts as inactive or inconclusive;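 further: 0% = DMSO and 100% = positive control compounds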)
Method in brief: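 FLuc luminescence read-out from a neuronal line expressing a Parkin-promoter-driven coincidence reporter. Cells treated 24 h at 37 C, 5% CO2 with compounds at 7 concentrations; signal increase normalized to DMSO and positive control.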

[15] = qHTS Assay for Identifying Gametocytocidal Compounds (AID 743244; active means well fitted curve in the direction sought with a large enough effect; an effect the other way counts as inactive or inconclusive;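 further: on the % scale 0 is the no-effect control and ±100 the full control effect; actives lower the fluorescent signal which means gametocytes are killed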); details: P. falciparum 3D7 stage III-V gametocytes, alamarBlue, 72 h; max response: hits give low values
Method in brief: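 Compounds are pinned into medium, gametocytes (stage III–V, 3D7, 20,000 cells/well) added, and plates held 72 h at 37 °C in 5% CO2. AlamarBlue follows for 24 h before fluorescence reading.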

[16] = molecular target: Tyrosyl-DNA phosphodiesterase 1 (Homo sapiens) (UniProt Q9NUW8); assay: Confirmation Assay for Inhibitors of Tyrosyl-DNA Phosphodiesterase (TDP1) (AID 489007; active means well fitted curve in the direction sought with a large enough effect; an effect the other way counts as inactive or inconclusive; further: potency means the concentration at half of the fitted maximal effect; nearly all actives have a fitted effect of over 40% in size); details: recombinant human TDP1 enzymatic activity, dose-response
Tyrosyl-DNA phosphodiesterase 1 (Homo sapiens), sequence (Q9NUW8 whole entry, looked up): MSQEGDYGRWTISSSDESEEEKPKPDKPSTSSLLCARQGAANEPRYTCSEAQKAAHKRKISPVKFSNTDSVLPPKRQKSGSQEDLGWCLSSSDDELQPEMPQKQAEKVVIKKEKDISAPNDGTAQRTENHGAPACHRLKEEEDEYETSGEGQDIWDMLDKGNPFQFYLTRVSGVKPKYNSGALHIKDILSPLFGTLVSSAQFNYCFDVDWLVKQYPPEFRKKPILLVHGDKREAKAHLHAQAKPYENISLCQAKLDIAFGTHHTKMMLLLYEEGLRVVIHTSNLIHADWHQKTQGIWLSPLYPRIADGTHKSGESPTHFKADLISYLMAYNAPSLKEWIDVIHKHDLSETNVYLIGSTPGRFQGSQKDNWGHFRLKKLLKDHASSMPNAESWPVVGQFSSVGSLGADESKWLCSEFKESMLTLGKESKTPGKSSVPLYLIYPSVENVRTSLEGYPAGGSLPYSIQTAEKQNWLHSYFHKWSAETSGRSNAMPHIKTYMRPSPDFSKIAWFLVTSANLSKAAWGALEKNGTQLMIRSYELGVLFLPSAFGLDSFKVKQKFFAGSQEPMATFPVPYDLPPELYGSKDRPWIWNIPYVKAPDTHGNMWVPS
Method in brief: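 AlphaScreen read-out: streptavidin donor and anti-FITC acceptor beads (10 ug/ml) bind intact substrate, so Tdp1 removal of tyrosine-FITC lowers signal. Enzyme 1 nM, substrate 15 nM, 5 min reaction at room temperature after 15 min compound preincubation.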

[17] = Validation screen for small molecules that induce genotoxicity in human embryonic kidney (HEK293T) cells expressing luciferase-tagged ELG1 (AID 493106; active means well fitted curve in the direction sought with a large enough effect; an effect the other way counts as inactive or inconclusive; further: 0% is about no effect)
Method in brief: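 qHTS format; 2,000 HEK293T ELG1-luc cells/well; 23 nL compound via pin tool; 16 hr, 37 °C/5% CO2; ONE-Glo, 30 min RT; luminescence read.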

CC(=O)C(C)=O
inactive: outcome [1] | outcome [2] | Potency [3] | Potency [4] | outcome [5] | activation [6] 0.539% | Potency [7] | Potency [8] | Potency [9] | Potency [10] | Potency [11] | Potency [12]

Cc1ccc(C(=O)O[C@H](C(=O)O)[C@@H](OC(=O)c2ccc(C)cc2)C(=O)O)cc1 (tested in a mixture with another compound)
inactive: Potency [3] | outcome [5] | Potency [9] | Potency [10] | Potency [11] | Potency [12]

N[C@@H](Cc1ccc(F)cc1)C(=O)O
inactive: Potency [3] | outcome [5] | Potency [9] | Potency [10] | Potency [11] | Potency [12]

NCCC1CCCC(CCN)N1 (configuration not stated)
inactive: Potency [3] | outcome [5] | Potency [9] | Potency [10] | Potency [11] | Potency [12]

CC(C)C[C@H](NC(=O)[C@H](O)[C@H](N)Cc1ccccc1)C(=O)O
inactive: Potency [3] | outcome [5] | Potency [9] | Potency [10] | Potency [11] | Potency [12]

N[C@H]1CONC1=O
inactive: Potency [3] | outcome [5] | Potency [9] | Potency [10] | Potency [11] | Potency [12]

O=C(O)/C=C/c1cnc[nH]1
inactive: Potency [3] | outcome [5] | Potency [9] | Potency [10] | Potency [11] | Potency [12]

Nc1ncnc2c1ncn2C1CCCO1 (configuration not stated)
inactive: Potency [3] | outcome [5] | Potency [9] | Potency [10] | Potency [11] | Potency [12]

CCCCCC(O)CCCC(=O)O (configuration not stated)
inactive: Potency [3] | outcome [5] | Potency [9] | Potency [10] | Potency [11] | Potency [12]

CC1=C(C(=O)O)N2C(=O)[C@@H](NC(=O)C(N)c3ccccc3)[C@H]2SC1 (some centres not stated)
inactive: Potency [3] | outcome [5] | Potency [9] | Potency [10] | Potency [11] | Potency [12]

C=CCN1CCc2c(cc(O)c(O)c2Cl)C(c2ccccc2)C1 (configuration not stated)
inactive: Potency [3] | outcome [5] | Potency [9] | Potency [10] | Potency [11] | Potency [12]

COc1ccc2c(c1)CCC1C2CC[C@@]2(C)C1CC[C@@H]2NCCCCCCN1C(=O)C=CC1=O (some centres not stated)
active: Potency [4] 50.1 µM
inactive: Potency [3] | Potency [13] | outcome [5] | outcome [14] | max response [15] 27.3% | Potency [9] | Potency [10] | Potency [11] | Potency [12]

CSC(N)=NCCC[C@H](N)C(=O)O
inactive: Potency [3] | outcome [5] | Potency [9] | Potency [10] | Potency [11] | Potency [12]

NC1(C(=O)O)CCc2cc(C(=O)O)ccc21 (configuration not stated)
inactive: Potency [3] | outcome [5] | Potency [9] | Potency [10] | Potency [11] | Potency [12]

NC1C=CC=C(C(=O)O)C1 (configuration not stated)
inactive: Potency [3] | outcome [17] | outcome [5] | Potency [9] | Potency [10] | Potency [11] | Potency [12]
active: Potency [16] 1.12 µM
